Assay outcomes deposited in PubChem by The Scripps Research Institute Molecular Screening Center.
Shown are actives, neighbours in structure and some others; about 3.5% of the full set was active somewhere.
TEAD-YAP block = TEAD-YAP interaction inhibition; actives 1.4% (n = 640,000); inhibition, % at 9.12 µM; HEK-TIYL cells, TEAD-Gal4/YAP UAS-luciferase luminescence; in the data active = inhibition above about 32%
FBW7 activator = human FBW7 E3 ligase activation, primary screen. actives 0.13% (n = 650,000). Q969H0. AlphaScreen FBW7–phospho-cyclin E peptide binding, activator screen. normalized activity (activation), % at 26.1 µM. AID 1259310; in the data active = normalized activity above about 1.9%;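 also: purified mutant Fbw7 with reduced substrate affinity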
GPR151 ag = human GPR151 activation; Q8TDV0; PathHunter beta-arrestin GPR151 cells, luminescence; activation, % at 11.2 µM; actives 1% (n = 650,000); AID 1508602; in the data active = activation above about 4.9%
MITF inh = blocks human microphthalmia-associated transcription factor. AlphaScreen MITF homodimerization, bead proximity signal. actives 0.91% (n = 650,000). inhibition, % at 2.6 µM. AID 1259374; in the data active = inhibition above about 50%
Target sequence (O75030 whole entry, looked up): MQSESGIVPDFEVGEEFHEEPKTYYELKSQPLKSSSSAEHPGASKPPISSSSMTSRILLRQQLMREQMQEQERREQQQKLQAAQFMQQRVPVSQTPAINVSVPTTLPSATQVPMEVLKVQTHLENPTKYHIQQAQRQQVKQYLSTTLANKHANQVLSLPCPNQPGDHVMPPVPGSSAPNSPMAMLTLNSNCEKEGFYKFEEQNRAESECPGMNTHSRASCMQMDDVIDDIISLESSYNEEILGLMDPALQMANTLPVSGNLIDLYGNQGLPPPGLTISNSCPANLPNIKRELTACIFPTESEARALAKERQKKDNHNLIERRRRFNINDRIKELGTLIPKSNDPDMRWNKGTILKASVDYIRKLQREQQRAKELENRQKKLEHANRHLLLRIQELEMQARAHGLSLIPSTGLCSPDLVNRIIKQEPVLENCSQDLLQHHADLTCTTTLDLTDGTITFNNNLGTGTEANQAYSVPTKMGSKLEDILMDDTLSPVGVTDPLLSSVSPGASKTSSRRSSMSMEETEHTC
Of the large screens only hits and unclear results are named; the others gave an inactive call.

CCN(CC)c1ccc2cc(-c3nc4ccccc4s3)c(=O)oc2c1	TEAD-YAP block 77
c1ccc(N2CCN(c3nc(NCc4cccnc4)c4ncn(-c5ccsc5)c4n3)CC2)nc1	TEAD-YAP block 51
CCOC(=O)C1(CC2CC2)CCN(S(=O)(=O)c2cc(Cl)ccc2OC)CC1	none
Fc1cccc(Nc2nc(NCC3CCCO3)c3ccccc3n2)c1 (centres undefined)	TEAD-YAP block 45
CC(=O)Oc1ccc2cc(NC(=O)c3ccc(C)cc3)c(=O)oc2c1	TEAD-YAP block 52
CC(C)(C)c1ccc(C2C(C(=O)c3cccs3)=C(O)C(=O)N2Cc2cccnc2)cc1 (centres undefined)	none
NC(=O)c1c(NC(=O)c2cc3ccccc3o2)sc2c1CCCC2	TEAD-YAP block 46
CCOC(=O)C(C)(C)N(CCC(C)C)S(=O)(=O)c1ccc([N+](=O)[O-])cc1	none
O=C(c1cccc(F)c1)N1CCN(Cc2cccc(Br)c2)CC1	none
COc1ccc2c(c1)-c1c(ssc1=S)C(C)(C)N2C(=O)CSc1nnc(C)s1	TEAD-YAP block 34
COCCCNc1nc2nonc2nc1N(C)Cc1ccccn1	none
COc1ccc(Cl)cc1S(=O)(=O)NCC(c1ccsc1)N1CCCC1 (centres undefined)	none
NC(=O)c1ccccc1N=Cc1ccc(Br)s1	none
O=[N+]([O-])c1nn(-c2ccc(Cl)cc2)n(O)c1=Nc1ccccc1	TEAD-YAP block 62
Oc1cccc(Nc2nc(-c3cccnc3)cs2)c1	TEAD-YAP block 45
COC(=O)c1ccc(NC(=O)C(C)N(c2ccc(C)c(C)c2)S(C)(=O)=O)cc1 (centres undefined)	none
CC1(C)CC(=O)C2=C(C1)Nc1ccccc1N(C(=O)c1ccccc1F)C2c1ccccc1OCc1ccccc1 (centres undefined)	none
CCOc1cc(CN2CCN(C(=O)C(c3ccccc3)c3ccccc3)CC2)ccc1OC	none
CC1CCN(c2cc(NCCC(=O)O)c3c4c(onc24)-c2ccccc2C3=O)CC1	MITF inh 54.8
CCOc1ccc(NC2=C(N3CCOCC3)C(=O)c3ccccc3C2=O)cc1	MITF inh 54
FC(F)(F)c1cccc(-c2cnc3ccc(NCCCN4CCOCC4)nn23)c1	FBW7 activator 1.9
Cc1cnc(Nc2ccc3ncccc3c2)nc1NCc1cccc(C(F)(F)F)c1	TEAD-YAP block 53
CCN(CC)c1ccc(/C=C2/SC(=S)N(CCC(=O)OC)C2=O)cc1	TEAD-YAP block 61.6
Oc1ccc(/C=N/Nc2ncc(Br)cn2)c(O)c1	MITF inh 65
O=[N+]([O-])C1=C(Nc2ccc(Cl)c(Cl)c2)CS(=O)(=O)C1	none
c1ccc(C2OCC3(CCC4OC4C3)CO2)cc1 (centres undefined)	none
OCCCNc1ccc2ncc(-c3cccc(O)c3)n2n1	TEAD-YAP block 72
Clc1cc(Cl)c2c(c1)C1C=CCC1C(c1ccccc1)N2 (centres undefined)	none
O=C(/C=C/c1ccc2c(c1)OCCCO2)c1cc([N+](=O)[O-])ccc1O	TEAD-YAP block 78.6
CSCC(C)N1CCC(n2nccc2NC(=O)Nc2ccccc2Cl)CC1 (centres undefined)	none
N#CC1=C(SCC(=O)Nc2ccccc2)NC(=O)CC1c1ccccc1 (centres undefined)	TEAD-YAP block 32.2
Cc1ccc(C)c(OCC(=O)N/N=C\c2ccccc2F)c1	none
CN(C(=O)c1cc(-c2cccc(O)c2)on1)c1ccccc1	TEAD-YAP block 48
CCCOc1ccc(-c2cn3ccccc3n2)cc1	TEAD-YAP block 79
Cc1ccc(N2C(=O)SC(Nc3ccc(I)cc3)C2=O)cc1 (centres undefined)	none
CCCCCOc1ccc(N2C(=O)/C(=C/c3ccc(Br)cc3)N=C2c2ccc(OCCCC)cc2)cc1	none
CNC(=O)CCC(=O)Nc1ccc(F)cc1	none
CCCCc1nnc(NC(=O)CCl)s1	none
COc1ccc(CN2C(=O)C3C(C(=O)Nc4ccc(C(C)C)cc4)C4C=CC3(O4)C2C(=O)NC2CCCCC2)cc1 (centres undefined)	none
O=C(Nc1nc2ccccc2[nH]1)c1cc(F)c(F)cc1Cl	TEAD-YAP block 54
Cc1ccc(CNC(=O)CSC2=Nc3ccccc3C3=NC(C(C)C)C(=O)N23)cc1 (centres undefined)	none
CN(N=Nc1ccc([N+](=O)[O-])cc1)c1ccc([N+](=O)[O-])cc1	none
COc1ccc(CN2C[C@@H]3C[C@@H](c4cccc5nonc45)N4CCC[C@@]34C2=O)cc1	none
OCCN1CCN(C(c2ccccn2)c2ccc3cccnc3c2O)CC1 (centres undefined)	MITF inh 93.3
CCCCCCNc1ccc([N+](=O)[O-])cc1[N+](=O)[O-]	none
CC(=O)Nc1cccc(-c2cnc(NCc3cccc(Cl)c3)c3nccn23)c1	TEAD-YAP block 69
CCN(CC)C(=O)C1CCCN(c2nc(NCCc3ccc(OC)cc3)c3ncn(-c4ccsc4)c3n2)C1 (centres undefined)	TEAD-YAP block 33
Cc1ccccc1N(CC(=O)NCc1cccnc1)S(=O)(=O)c1ccc(Cl)cc1	none
Nc1nc(SCC(=O)Nc2ccc(F)cc2)n[nH]1	none
CC(=O)NC1(c2ccccc2C)CCN(Cc2ccccc2)CC1	none
COc1ccc(C(=O)N2CCN(Cc3ccc4c(c3)OCO4)CC2)cc1[N+](=O)[O-]	TEAD-YAP block 45
CC1Cc2ccccc2N1C(=O)CSc1nnc(Cc2ccccc2)n1C (centres undefined)	TEAD-YAP block 48.6
Cc1oc2c(c1C(=O)N1CCCC1)C(=O)c1ccccc1C2=O	TEAD-YAP block 54
COc1cccc(-c2ccc(=O)n(CC(=O)Nc3ccc(C(=O)N4CCCC4)cc3)n2)c1	none
O=C(Nc1ccc(N2CCOCC2)cc1)c1cc([N+](=O)[O-])ccc1Br	TEAD-YAP block 43
Cc1ccccc1-n1nnc(C(=O)Nc2ccc(F)cc2)c1N	none
CCn1ccc(C(=O)N2CCC(Oc3nc4c(F)cc(F)cc4s3)CC2)n1	FBW7 activator 2.4
COc1ccc2nc(NC(=O)c3ccccc3)sc2c1	TEAD-YAP block 43
COc1cc2c(cc1OC)[C@@H]1C(=O)c3ccc4c(c3O[C@@H]1CO2)C=CC(C)(C)O4	TEAD-YAP block 69
CCOC(=O)C1=C(CN2CCC(C(N)=O)CC2)NC(=O)NC1c1cccs1 (centres undefined)	FBW7 activator 2.6
COc1nc(NCCCN2CCCC2=O)nc(-c2ccc(N3CCOCC3)nc2)n1	none
CCOc1ccc(Nc2nc(-c3ccccn3)cs2)cc1	none
CCOc1ccc(NC(=O)COc2c(C)ccc(C)c2C)cc1	TEAD-YAP block 40.6
Cc1ccc2nc(-c3ccc(O)cc3)oc2c1	TEAD-YAP block 98
O=C(Cc1c[nH]c2ccccc12)Nc1ccc(-c2nnc3n2CCCCC3)cc1	none
CC(C)N(CCNc1nc(-c2ccc(N3CCOCC3)nc2)nc2c1ncn2-c1ccsc1)C(C)C	TEAD-YAP block 43
O=C(Nc1ccc2nc(NC(=O)c3ccccc3Cl)sc2c1)c1ccccc1Cl	TEAD-YAP block 49
c1ccc2oc(-c3cnc(-c4ccncc4)nc3-c3ccncc3)nc2c1	none
CC(Nc1cccc2ccccc12)C(=O)N/N=C/c1cc([N+](=O)[O-])ccc1O (centres undefined)	TEAD-YAP block 67.4
COc1cc(-c2nc(Nc3ccc(C)cc3)c3ccccc3n2)cc(OC)c1OC	TEAD-YAP block 55
